{
  "source": "PubChem BioAssay AID1347419",
  "about": "(Sanford-Burnham Center for Chemical Genomics, 2020)",
  "note": "Out of some 99,000 compounds screened, about 820 (0.83%) were called active. For the sample, actives were picked, then their nearest neighbours and some compounds at random. A number with no mark means an inactive call.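 The calls were made as follows: active = Z-score of -3 or lower, scaled per plate to the spread of control and sample wells; inactive = z-score above -3.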",
  "data": [
    {"target": "Protein-tyrosine kinase 2-beta (Homo sapiens) (UniProt Q14289)", "sequence (Q14289 whole entry, looked up)": "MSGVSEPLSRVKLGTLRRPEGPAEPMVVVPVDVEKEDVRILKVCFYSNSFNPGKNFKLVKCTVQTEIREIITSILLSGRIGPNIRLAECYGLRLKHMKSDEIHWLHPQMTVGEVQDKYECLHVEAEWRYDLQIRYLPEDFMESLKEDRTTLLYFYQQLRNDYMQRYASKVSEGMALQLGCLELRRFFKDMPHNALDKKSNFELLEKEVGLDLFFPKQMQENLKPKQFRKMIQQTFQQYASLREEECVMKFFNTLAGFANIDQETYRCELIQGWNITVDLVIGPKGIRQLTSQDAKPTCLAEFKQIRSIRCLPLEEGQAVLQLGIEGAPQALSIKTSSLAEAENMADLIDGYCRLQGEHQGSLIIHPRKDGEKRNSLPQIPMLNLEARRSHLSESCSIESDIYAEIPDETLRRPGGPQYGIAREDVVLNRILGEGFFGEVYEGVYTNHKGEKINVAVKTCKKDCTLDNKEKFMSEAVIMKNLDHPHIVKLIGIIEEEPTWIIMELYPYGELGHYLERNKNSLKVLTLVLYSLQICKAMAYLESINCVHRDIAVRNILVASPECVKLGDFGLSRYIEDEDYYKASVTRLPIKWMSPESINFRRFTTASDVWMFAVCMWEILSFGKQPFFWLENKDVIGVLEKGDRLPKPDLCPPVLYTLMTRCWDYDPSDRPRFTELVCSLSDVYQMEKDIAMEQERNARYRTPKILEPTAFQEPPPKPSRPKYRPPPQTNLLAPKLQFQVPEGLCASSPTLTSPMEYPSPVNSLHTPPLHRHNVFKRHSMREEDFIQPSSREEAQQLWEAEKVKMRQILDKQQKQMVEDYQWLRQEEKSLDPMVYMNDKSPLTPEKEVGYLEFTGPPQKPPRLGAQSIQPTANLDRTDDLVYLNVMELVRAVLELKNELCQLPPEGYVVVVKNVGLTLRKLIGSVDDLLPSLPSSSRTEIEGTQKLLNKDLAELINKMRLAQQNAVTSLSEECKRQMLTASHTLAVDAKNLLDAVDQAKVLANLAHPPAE", "assay": "antagonists of Pyk2 self-association, primary screen, Q293 cells, FERM NanoBiT luminescence, HTS (AID 1347419);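 also: the deposit names both 25 µM and 10 µM; negative z-score means lost luminescence so less FERM oligomerization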", "design": "dose or concentration left out as unconfirmed", "details": "stronger effect = lower value", "values": [
      {"compound": "COC(=O)c1cc(C(=O)CSc2nc(C)cc(C)n2)ccc1O", "z-score": -0.22},
      {"compound": "Cc1cccc(N2CCN(C(c3ccc(N(C)C)cc3)c3nnnn3C(C)(C)C)CC2)c1C", "note": "(stereo not drawn)", "z-score": 0.72},
      {"compound": "CS(=O)(=O)N(Cc1ccccc1)c1ccc(C(=O)NN=C2CCCCCC2)cc1", "z-score": -0.45},
      {"compound": "O=S(=O)(NCCc1ccncc1)c1ccccc1", "z-score": 0.43},
      {"compound": "Cc1cc(C)c(C2C3=C(Nc4c2c(C)nn4-c2ccccn2)c2ccccc2C3=O)c(C)c1", "note": "(stereo not drawn)", "z-score": 1.27},
      {"compound": "CN1CCN(c2ccc(NC(=O)COc3ccc(Cl)cc3Cl)cc2)CC1", "z-score": -0.4},
      {"compound": "CC(=O)c1c(O)cc2n(c1=O)-c1ccc(Cl)cc1C2(C)C", "z-score": -0.76},
      {"compound": "CCCC(C)C(=O)OCC(=O)Nc1c(Br)cc(C)cc1Br", "note": "(stereo not drawn)", "z-score": 1.59},
      {"compound": "Cc1ccccc1OCC(=O)Nc1ccc(N2CCN(C(=O)C(C)C)CC2)c(Cl)c1", "z-score": "-3.97 (active)"},
      {"compound": "CCCN1C2=C(C(=O)CCC2)C(c2ccc(O)c(Br)c2)C2=C1CCCC2=O", "z-score": "-3.69 (active)"},
      {"compound": "O=c1c(Cl)c(NCc2ccc(F)cc2Cl)cnn1C12CC3CC(CC(C3)C1)C2", "z-score": 0.24},
      {"compound": "COc1ccc(S(=O)(=O)N(C)CC(=O)Nc2ccc3c(c2)OCCO3)cc1OC", "z-score": 0.96},
      {"compound": "CCOC(=O)CNC(=O)CSc1nnnn1-c1cc(C)ccc1C", "z-score": -0.31},
      {"compound": "C=CCn1c(SCc2cccc(F)c2)nc2cc(C(=O)N3CCC(C(N)=O)CC3)ccc2c1=O", "z-score": -1.07},
      {"compound": "Cc1ccc(C(=O)COC(=O)c2cccc(N3C(=O)c4c(C)nc5ccccc5c4C3=O)c2)cc1C", "z-score": 0.74},
      {"compound": "COc1ccc(CC(=O)Nc2cc(S(=O)(=O)N3CCCCC3)ccc2N2CCN(C)CC2)cc1", "z-score": 0.23},
      {"compound": "Cc1cc(OCCN2CCCC2)cc(C(C)C)c1", "z-score": 1.27},
      {"compound": "COC(=O)c1ccc(NC(=O)c2ccccc2NS(=O)(=O)c2ccccc2)cc1", "z-score": "-3.71 (active)"},
      {"compound": "O=C(COC(=O)c1ccccc1SCC(=O)NC1CCCCC1)NC1CCCCC1", "z-score": 1.77},
      {"compound": "CCOc1cc(-c2cc(-c3ccc(OC)cc3)nc(N)c2C#N)ccc1O", "z-score": "-3.73 (active)"},
      {"compound": "Cc1nn(-c2ccccc2)c(C)c1/C=C/C(=O)OC(C)C(N)=O", "note": "(stereo not drawn)", "z-score": 0.82},
      {"compound": "Cc1ccc(OC(=O)c2cc3ccccc3o2)cc1", "z-score": 0.88},
      {"compound": "O=C(Nc1ccc2c(c1)OCCO2)c1ccncc1", "z-score": 0.87}
    ]}
  ]
}
